Assay outcomes from PubChem.
CSC inhib = blocks cancer stem cells | cancer stem cell-like cells viability, luminescence | hit rate 1.1% among 300,000 | inhibition, % at 7.5 µM; in the data active = inhibition above about 75%; inconclusive = no clear call, values can overlap the other calls; tested in HMLE shEcad cells
SKKanGAS inh = blocks kanamycin growth of S. pyogenes SKKanGAS strain. inhibition, % at 7.5 µM. AID 1662. BacTiter-Glo, 6 h. hit rate 1.3% among 300,000;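 active = mean replicate score, as percent of positive control median, at least 50; inconclusive = mean below 50 but one replicate at or above 50; inactive = mean and every replicate below 50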;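 note: strain carries kanamycin resistance gene driven by streptokinase promoter and grows in 40 µg/ml kanamycin; loss of luminescence reflects streptokinase promoter inhibition or plain growth inhibition; 0% = median of DMSO wells and 100% = positive control at its reference dose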
GRIN3A LBD mod = modulates the human NR3A ligand-binding domain; NR3A LBD differential scanning fluorimetry, Tm shift; 0% = protein alone, 100% = glycine-bound protein; Tm shift relative to glycine control, % at 25 µM; hit rate 2.5% among 340,000; AID 1259313;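 active = melting temperature shift of at least 10% of the positive control shift, at one fixed dose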
Mdm2 MdmX PPI = disrupts the human Mdm2-MdmX interaction | O15151+Q00987 | SaOS-2 split-luciferase Mdm2/MdmX complementation, luminescence | inhibition, % at 8 µM | hit rate 3% among 330,000;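 active = inhibition of at least 50% at 8 µM in the primary screen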
Beta apoptosis = blocks beta cell apoptosis. INS-1E cytokine-induced death, ATP luminescence, 48 h; percent of positive-control rescue, neutral wells zero. AID 435005. protection from apoptosis, % (concentration not given with the values). hit rate 0.8% among 300,000;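 active = Every replicate reaches about 75%, or at least half do and their mean reaches it too, limit read from the data; inconclusive = At least half of replicates reach the limit but their mean does not; inactive = Under half of replicates reach the limit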;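 note: 0% = cytokine-treated negative control wells and 100% = positive control rescue; higher means more ATP so stronger rescue from cytokine killing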
MPTP block = blocks calcium-induced mitochondrial swelling; isolated mouse mitochondria, Ca2+ swelling absorbance, 30 min; inhibition, % at 10 µM; hit rate 1.4% among 360,000; AID 602449;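 active = inhibition of 50% or more, scaled per plate between neutral and stimulator controls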;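 note: 0% = DMSO wells given calcium and 100% = 1 mM EGTA wells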
Rh123 counter = membrane potential counter-screen of mitochondrial pore inhibitors | shares compounds with MPTP block | isolated mitochondria, Rhodamine 123 fluorescence | inhibition, % at 10 µM | hit rate 78% among 5,000 | AID 624504; in the data active = inhibition above about 22%;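 note: 0% = DMSO vehicle and 100% = positive control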
MPTP abs DR = dose response confirmation of mitochondrial permeability transition pore inhibitors | shares compounds with MPTP block | isolated mitochondria swelling, absorbance | IC50, µM | hit rate 58% among 780; in the data active = IC50 below about 20 µM
MPTP counter DR = MPTP inhibitor counter-screen activity, dose response | isolated mitochondria counterscreen, fluorescence read-out | shares compounds with MPTP block | AID 651564 | IC50, µM | hit rate 49% among 780; in the data active = IC50 below about 80 µM
* marks the source's active call; other numbers are inactive results; i = inactive; u = inconclusive; x = no result shown. Shown are actives, neighbours in structure and some others; about 6.9% of the full set was active somewhere.

SMILES	CSC inhib	SKKanGAS inh	GRIN3A LBD mod	Mdm2 MdmX PPI	Beta apoptosis	MPTP block	Rh123 counter	others
COc1cc(OC)c(C2NC(=O)CCC2[N+](=O)[O-])cc1OC (centres undefined)	3	2	7	0	-5	0	x
CC(C)N1CCN(Cc2ccc(-c3ccccc3Cl)o2)CC1CCO (centres undefined)	33	x	1	22	-2	1	x
c1ccc(CNCCC(Cc2ccccc2)c2ccco2)cc1 (centres undefined)	31	1	-2	19	-11	23	x
O=C(O)c1ccccc1-c1c2cc(I)c(=O)c(I)c-2oc2c(I)c(O)c(I)cc12	21	x	0	-3	16	79*	-17
CC(=O)c1c(C)[nH]c(C(=O)OCc2ccc(F)cc2Cl)c1C	-2	18	0	21	37	78*	69*
Cc1cc(NC(=O)C(C)SCC(=O)N(C)CC(=O)Nc2ccc(F)cc2)no1 (centres undefined)	-4	-5	-2	-7	0	0	x
Cc1cc(C)cc(-n2ncc3c2CCCC3NC(=O)c2cc(C)n(C)n2)c1 (centres undefined)	-3	10	-2	15	4	1	x
CC1CN=C(N(C(=O)Nc2ccccc2)C(C)c2ccccc2)S1 (centres undefined)	-1	2	2	17	-9	4	x
O=C(c1ccc(O)c(Br)c1)c1cc(Br)ccc1O	x	x	8	x	x	94*	93*
O=C(Nc1nnc(C2CC2)s1)c1ccc(Cl)c(S(=O)(=O)N2CCc3ccccc3C2)c1	-9	40	4	-5	5	51*	60*
O=C(NCCS(=O)(=O)N1CCN(c2ccccc2F)CC1)c1cccs1	1	-11	0	-10	-2	0	x
COc1ccccc1OCC(=O)N/N=C/c1cccc2cccnc12	-3	-1	0	19	-2	0	x
CC(=O)c1c(C)[nH]c(C(=O)CN2C(=O)NC(C)(c3ccc(C)cc3)C2=O)c1C (centres undefined)	-13	1	2	-1	-9	-1	x
Cc1cc(C(C)(C)C)cc(S(=O)(=O)Nc2ccc(O)c(C(=O)O)c2)c1C	-2	1	-8	-1	-5	0	x
COc1ccc(-c2sc3ccc(N4CCOCC4)cc3c2C#Cc2ccsc2)cc1	70	x	-4	-3	13	1	x
O=C(CNc1cccc(S(=O)(=O)N2CCCC2)c1)Nc1ccc(C(F)(F)F)cc1	10	-1	-1	-2	25	52*	85*
COc1ccc(N2C(=O)CC(c3cc(OC)c(OC)c(OC)c3)CC2=O)cc1	3	-1	3	12	-1	4	x
c1ccc2c(c1)ncn2CCCOc1ccc2c(c1)CCC2	-9	u	2	-30	71	54*	60*
CCCCC1(C)OC(=O)C(=Cc2ccc(N(CC)CC)cc2)C(=O)O1 (centres undefined)	-10	-1	3	10	-1	2	x
Oc1c(C=C2N=c3ccccc3=N2)sc(=S)n1C1CCCCC1	-5	-4	-3	-9	0	77*	-7	MPTP abs DR=>100;MPTP counter DR=>80
Cc1cc(Cl)ccc1OCC(=O)Nc1ccncc1	3	1	-3	16	0	80*	79*
CCOc1ccc(C(=O)NC2C(=O)N3C(C(=O)O)=C(COC(C)=O)CSC23)cc1OCC (centres undefined)	x	x	2	-2	x	-2	x
O=C(COc1cc(Cl)c(Cl)cc1Cl)Nc1ccncc1	18	-2	545*	-5	-4	76*	88*
CC(=O)NC(NC(=S)Nc1cccc(Br)c1)C(Cl)(Cl)Cl (centres undefined)	4	3	-5	-13	0	95*	76*
O=C(NC(=S)Nc1cccc2[nH]ncc12)c1ccccc1	-7	1	0	17	-14	-5	x
SMILES	CSC inhib	SKKanGAS inh	GRIN3A LBD mod	Mdm2 MdmX PPI	Beta apoptosis	MPTP block	Rh123 counter	others
Cc1ccc(C(C)C)c2c1C(c1ccc3c(c1)OCO3)CC(=O)O2 (centres undefined)	x	x	-7	25	x	-2	x
O=[N+]([O-])c1ccc(N2CCN(CC3CCCCC3)CC2)cc1	-10	3	-1	1	7	0	x
Cc1nc2ccccc2c2oc(C(=O)NCc3ccc4c(c3)OCO4)cc12	-4	-1	5	11	10	63*	31*
Cc1[nH]c2ccccc2c1/C=N/NC(=O)c1ccccc1	-9	-3	-4	16	-6	0	x
COC(=O)NC(NC(=S)Nc1ccc([N+](=O)[O-])cc1)C(Cl)(Cl)Cl (centres undefined)	25	19	-1	32	16	93*	80*
O=C1CC(NS(=O)(=O)c2ccc3ccccc3c2)CN1c1ccccc1 (centres undefined)	-6	0	x	16	2	0	x
O=S(=O)(c1ccc(NC(=S)NCCC(c2ccccc2)c2ccccc2)cc1)N1CCOCC1	35	17	16*	15	4	97*	80*
CCCCNC(=S)Nc1ccc(SC(F)F)cc1	6	-13	0	-27	8	98*	73*
CC(C)N(C)Cc1nnnn1CC(=O)NCCc1cccc(C(F)(F)F)c1	4	-2	-3	-11	-5	-2	x
Cc1cc(C(=O)N/N=C/c2c[nH]c3ccccc23)c(C)o1	7	-3	8	-10	-8	0	x
COc1cc(NC(=O)c2cc(-c3cccc(O)c3)on2)cc(OC)c1OC	52	-7	-10	44	5	110*	14	MPTP abs DR=2.6*;MPTP counter DR=>80
Cc1ccc2nc(N/C(=N/S(=O)(=O)c3ccc(F)cc3F)c3ccccc3)sc2c1	29	31	1	-7	7	50*	69*
CCc1cc(C(=O)Cc2ccc(F)cc2)c(O)cc1O	41	-3	-6	11	-3	68*	68*
CCCOc1ccc(OCCSc2nnc(N)s2)cc1	21	-19	-2	-53	1	x	x
CCOc1cc(CNCc2ccncc2)cc(Br)c1OCc1ccccc1F	-26	-11	5	-20	28	61*	76*
N#C/C(=N\Nc1ccc(S(=O)(=O)N2CCCCC2)cc1)C(N)=S	20	16	6	-4	7	79*	79*
CCO/C(C)=N/Oc1cnc2ccccc2c1	x	x	x	x	x	2	x
O=C(Nc1ccncc1)Nc1cccc(Cl)c1	-9	-2	14*	16	4	57*	95*
CCOc1cc(NC(=O)C2CC2)c(OCC)cc1NC(=O)c1cccc(F)c1	8	1	0	8	-4	106*	0	MPTP abs DR=>100;MPTP counter DR=>80
